Screening data: PubChem BioAssay, National Center for Advancing Translational Sciences (NCATS)
Hits are enriched below; roughly 3.8% of the tested compounds scored in any of these assays.
HT1080 IDH1KD tx – toxicity to HT-1080 IDH1 knockdown cells (counter line); HT-1080 IDH1 knockdown viability, ATP luminescence, 48 h; Potency, µM (series often up to 46.1 µM), for the others: top-dose activity, negative = toxicity, most hits filed as cytotoxic; actives 2% (n = 360,000);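 further: 0% = DMSO wells and -100% = cell-free medium wells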
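Knockdown cells (IDH1KD HT-1080) received compounds 2 h after plating at 750 cells/well and were kept 48 h at 37 °C in 5% FBS RPMI. A CellTiter-Glo luminescence read gave % activity for curve fitting.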
TGFb inhibitor – TGF-b pathway inhibition; HepG2 CAGA-GFP TGF-b/SMAD3 reporter, GFP fluorescence, 18 h; TGF-beta stimulated, 500 pg/mL final; Potency, µM (doses to about 46.1 µM), for the others: at the top dose activity, negative = inhibition, usual class: inhibitors; actives 1.2% (n = 410,000); further: on the % scale 0 is the no-effect control and ±100 the full control effect; nearly all actives have a fitted effect of over 65% in size
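GFP signal (ex488/em500-530) from TGF-beta-stimulated HEPG2 CAGA-GFP cells, 500 pg/mL final, 18 h at 37 degrees C in DMEM plus 1% FBS, normalized to unstimulated and DMSO-stimulated controls.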
ATXN2 expr inh – reduces ATXN2 reporter expression in HEK-293 cells | Potency, µM (series often up to 57 µM), inactives show at the top dose activity change, negative = inhibition, most hits filed as inhibitors | actives 0.72% (n = 360,000) | HEK-293 ATXN2-luciferase reporter, luminescence, 24 h; further: on the % scale 0 is the no-effect control and ±100 the full control effect; nearly all actives have a fitted effect of over 55% in size
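qHTS (up to 57 uM final) was run with 24 h compound exposure of reporter cells at 37 °C. Each well was multiplexed: SteadyGlo luminescence measured ATXN2-luciferase expression after a fluorogenic Gly-Phe-AFC viability readout (25 uM final).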
ATXN viability – viability counter-screen for ATXN expression inhibitors; S2 cells (HEK-293 line with an ATXN2-luciferase reporter) viability, CellTiter-Fluor protease fluorescence, 24 h; Potency, µM (doses to about 56.7 µM), usual class: cytotoxic; actives 0.49% (n = 400,000); AID 651635; further: nearly all actives have a fitted effect of over 40% in size
HT1080NT lethal – kills 2HG-producing HT-1080-NT fibrosarcoma cells | HT-1080-NT fibrosarcoma viability, CellTiter-Glo ATP luminescence, 48 h | Potency, µM (top dose mostly 46.1 µM), for inactives: top-dose activity, negative = less viability, most hits filed as cytotoxic | actives 1.6% (n = 360,000);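 further: NT is the 2HG producing partner of a matched IDH1 knockdown line; 0% = DMSO-treated cells and -100% = media-only wells without cells; nearly all actives have a fitted effect of over 55% in size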
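750 cells/well, RPMI + 5% FBS; 2 h settle, compound pin-transfer, 48 h at 37 degrees C. CellTiter-Glo 10 min RT, luminescence. Normalized to DMSO and media-only wells.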
HepG2 viability – counter-screen for TGF-b inhibitors: cytotoxicity in HepG2 cells. actives 0.76% (n = 410,000). Potency, µM (doses to about 46.1 µM), without a hit: at the highest dose activity change, negative = cytotoxicity, hits mostly cytotoxic. HepG2 CAGA-GFP viability, ATP luminescence, 18 h. AID 588856
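HepG2 CAGA-GFP cells (1000/well, DMEM with 1% FBS) received compound, then TGF-beta at 500 pg/mL final, and were incubated 18 hours at 37 degrees C. Viability was read by CellTiter-Glo luminescence. Media-only wells were set as complete cell-killing and DMSO as no toxicity.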
Active calls of the source: *; i = inactive; u = inconclusive; x = not tested or not shown; [ ] = dose if it differs, or a comment. The call rests on the fitted dose curve; in most records, active means well fitted curve in the direction sought with a large enough effect; inconclusive means small, poorly fitted or top-dose-only effect, or another doubt; inactive means no such curve, though single readings can be large; an effect the other way counts as inactive or inconclusive. Potency means the concentration at half of the fitted maximal effect.

SMILES | HT1080 IDH1KD tx | TGFb inhibitor | ATXN2 expr inh | ATXN viability | HT1080NT lethal | HepG2 viability
CC(NC(=S)Nc1ccc(OC(F)F)c(Cl)c1)C(C)(C)C (stereo not drawn) | u | 13µM* | 14%[11.3 µM] | i | u | -36%
Cc1ccc2onc(CNC(=O)N3CCN(c4cccc(C)c4C)CC3)c2c1 | x | u | u | u | x | -3%
CC(=O)n1c(Cl)c(NC(=O)CCl)c2ccccc21 | 7.1µM* | u | u | u | 5.6µM* | -45%
CCCCn1c(=O)[nH]c(=O)c2c1nc(CN1C(=O)c3ccccc3S1(=O)=O)n2CCC | 9% | -7% | 5% | i | 5% | -19%
Cc1ccc(-n2[nH]c(C)c(/C=N/c3ccccn3)c2=O)cc1 | u | -15% | 8% | i | 7.1µM* | 10µM*
Cc1cccc(Nc2nc(N)c([N+](=O)[O-])c(NCc3ccccc3)n2)c1 | 16µM* | u | -25% | i | u | 22µM*
